The values that follow come from PubChem BioAssay AID434989 (The Scripps Research Institute Molecular Screening Center, 2010).

The campaign covered roughly 330,000 compounds. About 1,400 (0.42%) were called active.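 Rule for the calls: active = inhibition above its plate's threshold, mean inhibition of all tested compounds on the plate plus 3 SD (cut at about 37% in these data); inactive = the rest.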 The entries come from a sample that favours actives as a whole.

The target in the assay is Orexin/Hypocretin receptor type 1 (Homo sapiens) (UniProt O43613). Nature of the assay: OX1R (HCRTR1) antagonists, primary screen, fluorescence, CHO/OX1R cells, Fluo-8 calcium, orexin A (AID 434989).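 Note: 0% = orexin A challenge wells and 100% = SB-334867-A antagonist wells.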 To be noted: Fluo-8 calcium fluorescence, at 5 µM, hits give high values.
Sequence of Orexin/Hypocretin receptor type 1 (Homo sapiens) (O43613 whole entry, looked up): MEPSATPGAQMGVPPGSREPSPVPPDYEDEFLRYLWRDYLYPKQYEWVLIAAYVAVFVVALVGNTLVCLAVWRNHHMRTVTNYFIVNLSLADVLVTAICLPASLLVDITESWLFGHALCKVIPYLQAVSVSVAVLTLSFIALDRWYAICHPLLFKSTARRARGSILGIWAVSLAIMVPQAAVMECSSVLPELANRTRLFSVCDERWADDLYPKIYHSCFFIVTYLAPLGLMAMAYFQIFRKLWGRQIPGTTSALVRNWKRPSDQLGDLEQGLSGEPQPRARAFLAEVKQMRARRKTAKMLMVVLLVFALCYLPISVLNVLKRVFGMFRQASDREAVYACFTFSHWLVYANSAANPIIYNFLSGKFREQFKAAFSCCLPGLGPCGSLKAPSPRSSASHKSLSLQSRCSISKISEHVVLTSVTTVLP
In the case of `Cn1nnnc1SCC(=O)Nc1nc2ccccc2s1`, the inhibition was -5.36% (inactive).

In the case of `COc1ccc(N2CCN(C(CNS(=O)(=O)c3ccc(C)cc3)c3ccccc3)CC2)cc1` (stereo unspecified), the inhibition was -26.8% (inactive).

Turning to `CC(=O)c1ccc(NC(=S)NC(=O)CC(C)C)cc1`, the inhibition is 3.22% (inactive).

As for `Cc1cccc(NC(=O)NC(=S)NC(=O)c2ccccc2)c1`, the inhibition is -26.4% (inactive).

As for `O=C(Nc1cccc(Br)c1)c1ccc2snnc2c1`, the inhibition is -1.56% (inactive).

Regarding `O=C1c2ccccc2C(=O)N1c1cccc2ccccc12`, the inhibition is -17% (inactive).

Consider `O=C(Nc1ccc2ccccc2c1)Nc1ccc2snnc2c1`, for which the inhibition was 41.4% (active).

As for `CCN(CC)CCCNC(=O)CCc1ccccc1`, the inhibition is -15% (inactive).

`CC[C@]12c3[nH]c4ccc(OC)cc4c3CCN1C(=O)C(CC(=O)NCCN1CCOCC1)C[C@@H]2C(=O)N1CCN(C(=O)C2CC2)CC1` (stereo partly specified): the inhibition is -6.98% (inactive).

On to `COc1cc(NC(=O)COC(=O)c2ccc([N+](=O)[O-])s2)cc(OC)c1OC`, for which the inhibition was -20.3% (inactive).

As to `CN1C(=O)c2cccc3c(N)ccc(c23)C1=O`, the inhibition is 41.1% (active).

For `Cc1cccc(NC(=O)Nc2cccc(Oc3c(F)c(F)c(F)c(F)c3F)c2)c1`, the inhibition is 50.4% (active).

As for `O=C(COC(=O)C1CCCO1)Nc1nc(-c2ccc(F)cc2)cs1` (stereo unspecified), the inhibition is -7.58% (inactive).

In the case of `O=C(COC(=O)c1ccc([N+](=O)[O-])o1)NC12CC3CC(CC(C3)C1)C2`, the inhibition was -17.3% (inactive).

As to `CC1=C/C(=N\OS(=O)(=O)c2ccccc2)C=CC1=O`, the inhibition was 50.8% (active).

Consider `Cc1ccccc1NC(=S)NC(=O)Cc1ccc(Cl)cc1`, for which the inhibition is 17.1% (inactive).

`CCC(=O)N1CCN(c2ccccc2NC(=O)COc2cccc(C)c2C)CC1`: the inhibition was -25.6% (inactive).

Take `CN(C)c1ccc(/C=C2\NC(=S)N(Cc3ccccc3)C2=O)cc1`: the inhibition is 91.7% (active).

For `Oc1ccc(N=Nc2nccs2)c(O)c1`, the inhibition is -44.9% (inactive).

For `Nc1nc(COC(=O)CCC(=O)c2ccc(Cl)cc2)nc(Nc2ccccc2)n1`, the inhibition is 67.8% (active).

With `CN(CC(=O)Nc1ccc(OC(F)F)cc1)S(=O)(=O)/C=C/c1ccccc1`, the inhibition was -20% (inactive).

In the case of `O=C(CSc1ncnc2sccc12)NC1CCS(=O)(=O)C1` (stereo unspecified), the inhibition is -10.8% (inactive).

With `CCc1ccccc1OCC(=O)Nc1ccc2c(c1)OCCO2`, the inhibition was 3.6% (inactive).

`COc1ccc(NC(=O)C2CCCN(S(=O)(=O)c3cccc4cccnc34)C2)cc1OC` (stereo unspecified): the inhibition was -27.1% (inactive).

Take `C[C@H](CO)N1C[C@H](C)[C@H](CN(C)CC2CC2)Oc2ccc(NC(=O)CCN3CCOCC3)cc2C1=O`: the inhibition was 7.19% (inactive).

For `CC(=O)NC(Cc1c[nH]c2ccccc12)C(=O)O` (stereo unspecified), the inhibition was -1.34% (inactive).

Broadly, the inhibition is the drop in the measured response relative to a control, in per cent.
